In PubChem BioAssay (NCATS):
Values joined by “and” are separate entries in the source; they are usually repeats but may differ in a detail not shown here. Equal values may be shown once. Records with an inconclusive call do not appear. Entries that show only a call come without a potency. Active and inactive are the calls of the source. Unless noted, calls come from the whole dose curve; as a rule, active = well fitted curve in the direction sought with a large enough effect; inconclusive = small, poorly fitted or top-dose-only effect, or another doubt; inactive = no such curve, though single readings can be large; an effect the other way counts as inactive or inconclusive.

Columns and labels:
[1] = molecular target: Metallo-beta-lactamase type 2 (Klebsiella pneumoniae) (UniProt C7C422); assay: qHTS to identify inhibitors of the New Delhi Metallo-beta-lactamase (NDM): assay validation screen against the NCATS LOPAC Collection (AID 1794843);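 note: nitrocefin turnover by NDM-1 measured as 485 nm absorbance at plateau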
Sequence of Metallo-beta-lactamase type 2 (Klebsiella pneumoniae) (C7C422 whole entry, looked up): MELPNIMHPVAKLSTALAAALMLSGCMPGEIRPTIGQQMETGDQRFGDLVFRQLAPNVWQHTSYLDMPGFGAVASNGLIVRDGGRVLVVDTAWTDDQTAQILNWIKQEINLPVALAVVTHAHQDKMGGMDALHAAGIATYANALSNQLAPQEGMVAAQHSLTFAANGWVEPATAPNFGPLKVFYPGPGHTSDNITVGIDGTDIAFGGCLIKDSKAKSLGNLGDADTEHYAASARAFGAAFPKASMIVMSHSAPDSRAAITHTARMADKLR
Outline: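 NDM-1 at 2 nM final in 50 mM HEPES pH 7.0, 1 uM ZnSO4, 0.01% Tween20, preincubated with LOPAC compounds pinned in DMSO; 50 uM nitrocefin (stock) added. Hydrolysis read as absorbance at 485 nm in the plateau phase.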

[2] = molecular target: Glutathione peroxidase 1 (Homo sapiens) (UniProt P07203); assay: Primary qHTS Assay for Inhibitors of Recombinant Selenoprotein Glutathione Peroxidase 1 (GPX1) (AID 1845191); note: nearly all actives have a fitted effect of over 65% in size; note: potency is the fitted concentration of half-maximal effect
Sequence of Glutathione peroxidase 1 (Homo sapiens) (P07203 whole entry, looked up): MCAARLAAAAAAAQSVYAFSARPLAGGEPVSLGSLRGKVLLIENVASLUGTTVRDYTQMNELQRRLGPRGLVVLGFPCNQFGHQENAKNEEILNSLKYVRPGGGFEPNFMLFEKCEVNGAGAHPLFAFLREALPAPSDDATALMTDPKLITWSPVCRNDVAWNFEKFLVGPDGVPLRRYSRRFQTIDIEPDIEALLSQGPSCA
Outline: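 GR-coupled readout: NADPH consumption tracked by fluorescence, ex 340/em 450 nm, at t=0 and after 15 min at RT. Final mix 10 nM GPX1, 1 mM GSH, 0.5 mM CHP, 0.5 mM NADPH, 100 nM GR, 0.01% BSA, following 30 min enzyme–compound preincubation.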

[3] = molecular target: Phospholipid hydroperoxide glutathione peroxidase GPX4 (Homo sapiens) (UniProt P36969); assay: Primary qHTS Assay for Inhibitors of Recombinant Selenoprotein Glutathione Peroxidase 4 (GPX4) (AID 1845192); details: outcome: dose series up to 50 µM unless noted; note: nearly all actives have a fitted effect of over 65% in size
Sequence of Phospholipid hydroperoxide glutathione peroxidase GPX4 (Homo sapiens) (P36969 whole entry, looked up): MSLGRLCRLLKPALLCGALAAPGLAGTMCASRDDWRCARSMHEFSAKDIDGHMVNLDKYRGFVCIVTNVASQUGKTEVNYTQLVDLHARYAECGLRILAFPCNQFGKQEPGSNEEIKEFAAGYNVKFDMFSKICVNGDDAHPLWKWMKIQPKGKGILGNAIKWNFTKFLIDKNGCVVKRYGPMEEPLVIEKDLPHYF
Outline: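 Steps: GPX4 plus compound, 30 min RT; add GR/GSH/NADPH master mix; start with cumene hydroperoxide; read 340/450 nm fluorescence at 0 and 15 min. Finals were 200 nM GPX4, 1 mM GSH, 0.5 mM CHP, 0.5 mM NADPH, 100 nM GR.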

[4] = qHTS drug screen for cell cycle checkpoint inhibitors in PARPi-resistant BRCA-mutant ovarian cancer cell lines. (AID 1963452; calls by dose curve); details: PEO1/OlaR viability, CellTiter-Glo luminescence, 96 h, stronger effect = lower value
Outline: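 PEO1, PEO4 and PEO1/OlaR ovarian cancer cells, 600 per well, exposed 96 h at 37C to a dilution series. Viability read by CellTiter-Glo luminescence, normalized to DMSO and empty wells; activity summarized as Z-AUC.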

[5] = qHTS profiling for inhibitors of Plasmodium falciparum proliferation (AID 504749); note: nearly all actives have a fitted effect of over 60% in size; details: P. falciparum in erythrocytes, SYBR Green DNA, 72 h, at 28.7 µM (top of the series)
Outline: (§1)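 SYBR Green fluorescence (ex 485 nm, em 535 nm) reports parasite DNA after 72 h compound exposure of infected red cells at 0.3% parasitemia, 2.5% hematocrit; signal normalized to 0.29 uM artemisinin and vehicle wells.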

3D7 = assay: as above; details: P. falciparum in erythrocytes, SYBR Green DNA, 72 h; series mostly up to 28.7 µM
Outline: as §1

AA1029 = assay: as above; details: P. falciparum in erythrocytes, SYBR Green DNA, 72 h; series mostly up to 28.7 µM
Outline: as §1

AS120 = assay: as above; details: P. falciparum in erythrocytes, SYBR Green DNA, 72 h; series mostly up to 28.7 µM
Outline: as §1

ATS189 = assay: as above; details: P. falciparum in erythrocytes, SYBR Green DNA, 72 h; series mostly up to 28.7 µM
Outline: as §1

ATS95 = assay: as above; details: P. falciparum in erythrocytes, SYBR Green DNA, 72 h; series mostly up to 28.7 µM
Outline: as §1

C2A = assay: as above; details: P. falciparum in erythrocytes, SYBR Green DNA, 72 h; series mostly up to 28.7 µM
Outline: as §1

CP185 = assay: as above; details: P. falciparum in erythrocytes, SYBR Green DNA, 72 h; series mostly up to 28.7 µM
Outline: as §1

CP191 = assay: as above; details: P. falciparum in erythrocytes, SYBR Green DNA, 72 h; series mostly up to 28.7 µM
Outline: as §1

7G8 = assay: as above; details: P. falciparum in erythrocytes, SYBR Green DNA, 72 h; series mostly up to 28.7 µM
Outline: as §1

[6] = measured here: PEO1 parental Z-AUC

SMILES	Potency [1]	Potency [2]	outcome [3]	Z-AUC [4]	Z-AUC [4, 6]	Z-AUC ([4]; measured here: PEO4 Z-AUC)	activity, negative = inhibition ([5]; parasite line A)	activity, negative = inhibition ([5]; parasite line B)	Potency (3D7)	Potency (AA1029)	Potency (AS120)	Potency (ATS189)	Potency (ATS95)	Potency (C2A)	Potency (CP185)	Potency (CP191)	Potency (7G8)
COc1ccc([C@@H]2Sc3ccccc3N(CCN(C)C)C(=O)[C@@H]2OC(C)=O)cc1	inactive	inactive	inactive	1.43 (inactive)	0.963	0.74	3.17% (inactive)	7.3% (inactive)	inactive	inactive	inactive	inactive	inactive	inactive	inactive	inactive	
CCCCNC(=O)NS(=O)(=O)c1ccc(C)cc1	inactive	inactive	inactive				1.62% (inactive)	0.192% (inactive)	inactive	inactive	inactive	inactive	inactive	inactive	inactive	inactive	inactive
CC(C(=O)O)c1ccc(CC2CCCC2=O)cc1 (stereo unspecified)	inactive	inactive	inactive				0.257% (inactive)	5.29% (inactive)	inactive	inactive	inactive	inactive	inactive	inactive	inactive	inactive	inactive
COc1ccc2c(c1OC)C(=O)O[C@@H]2[C@H]1c2c(cc3c(c2OC)OCO3)CCN1C	inactive	inactive	inactive	0.757 (inactive)	0.922	0.499											
C[C@]12C=CC(=O)C=C1CC[C@H]1[C@@H]3C[C@@H](O)[C@](O)(C(=O)CO)[C@@]3(C)C[C@H](O)[C@@]12F	inactive	inactive	inactive														
O=c1[nH]c(=O)n([C@H]2C[C@H](O)[C@@H](CO)O2)cc1Br	inactive	inactive	inactive				-7.76% (inactive)	-6.27% (inactive)	inactive	inactive	inactive	inactive	inactive	inactive	inactive	inactive	inactive
CO[C@@]1(NC(=O)CSCC#N)C(=O)N2C(C(=O)O)=C(CSc3nnnn3C)CS[C@@H]21	inactive	4.04 µM (active) and 25.1 µM (active)	inactive														
CC(C)(C)NCC(O)c1cc(O)cc(O)c1 (stereo unspecified)	inactive	inactive	inactive														
CN=C(NC#N)NCCSCc1nc[nH]c1C	inactive	inactive	inactive				-4.42% (inactive)	-7.15% (inactive)	inactive	inactive	inactive	inactive	inactive	inactive	inactive	inactive	inactive
NCCCNCCSP(=O)(O)O	inactive	inactive	inactive				8.13% (inactive)	13.6% (inactive)	inactive	inactive	inactive	inactive	inactive	inactive	inactive	inactive	inactive
